Assay results as given in PubChem BioAssay (NCI).
Compounds without any hit were thinned out: in the full panel of roughly 83,000, 20% have a hit.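 48-hour exposure, single concentration, 96-well plates; percent growth endpoint where 0 means no net growth. Active: below 10.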 Values without a mark were called inactive. The source made the active and inactive calls.

What was measured:
Assay in all cases: NCI-60 one-dose screen, 48 h (100 = growth as untreated, 0 = no growth, -100 = all killed)
Settings in all cases: 10 µM unless noted
[1] = system: T-47D breast
[2] = system: BT-549 breast
[3] = system: MDA-MB-435 melanoma
[4] = system: SW-620 colon
[5] = system: MCF7 breast
[6] = system: HCT-116 colon
[7] = system: HCC-2998 colon
[8] = system: KM12 colon

SMILES	growth [1]	growth [2]	growth [3]	growth [4]	growth [5]	growth [6]	growth [7]	growth [8]
O=S(=O)(NCCNc1cc(-c2cn(-c3ccccc3)nc2-c2cccc(O)c2)ccn1)c1ccc(F)cc1	7.88% (active)	32.2%	2.49% (active)	18.8%	10.7%	23.9%	-34.9% (active)	11.3%
C#CCC(C)(O)/C=C/C1=C(C)CCCC1(C)C (stereo not given)	83%	87.6%	103%	104%	97.6%	82.6%	106%	97.6%
COc1cccc(NC(=O)c2sc3nc4c(cc3c2N)C(=O)CCC4)c1	51.9%	29.9%	-37.2% (active)	23.6%	29.4%	17.6%	19.9%	16.6%
COc1cnc2c(c1)C(=O)c1c-2n(CCCNC(C)C)c(=O)c2cc([N+](=O)[O-])ccc12	-24.9% (active)	-63.1% (active)	-95.8% (active)	-38.8% (active)	-47.4% (active)	-51% (active)	-83.4% (active)	-39.8% (active)
COc1ccc(-c2n/c(=C\c3c(O)[nH]c4ccc(OC)cc34)cc3c2=Nc2ccccc2-3)cc1	93%	-20.1% (active)	3.6% (active)	0.413% (active)	-22.7% (active)	-72.6% (active)	22.7%	8.66% (active)
N=c1ccc2nc3c(cc(N)c4ccccc43)oc-2c1	-80.1% (active)	-13.2% (active)	-86.1% (active)	-79.6% (active)	-62.3% (active)	-96.1% (active)	-96.8% (active)	-94.9% (active)
CCN(CC)C(=O)CCCCCn1c2ccccc2c2c3c(c4c5ccccc5[nH]c4c21)C(=O)N(O)C3=O	28.2%	56.8%	25.3%	70.1%	18.5%	37.8%	44%	30.8%
COc1cc(-c2cc3ncccc3c3[nH]c(=O)c4cccnc4c23)cc(OC)c1OC	37.5%	49.1%	-26.2% (active)	32.9%	17.3%	17.8%	48.5%	30.7%
Cc1cc(N2CCCCC2)nc(N(CCNc2ccnc3cc(Cl)ccc23)Cc2ccco2)n1	-29.3% (active)	42.4%	32.8%	21.9%	10.7%	2.13% (active)	92.6%	31.9%
NC1(N)C=CC2=C(C=C1)C1(N)C3=C(C=CC(N)(N)C=C3)N2C2(N)C3=C(C=CC(N)(N)C=C3)N1C1=C2C=CC(N)(N)C=C1	74.5%	52.4%	89.8%	95.4%	76.2%	90.2%	105%	93.6%
Cn1cc(-c2csc(-c3cn(CCCN4CCCCC4)c4ccc(Br)cc34)n2)c2cccnc21	21.8%	70.9%	-69.5% (active)	-74.3% (active)	-64.6% (active)	-89.5% (active)	85.5%	9.18% (active)
Fc1ccc(Nc2nc(Nc3ccc(-c4nc5ccccc5[nH]4)cc3)nc(N3CCCC3)n2)cc1	44.6%	85.1%	98.1%	0.692% (active)	32.7%	-53.6% (active)	55.7%	83.8%
Cc1cc(C)n(Cc2cc(C(C)(C)C)cc(C(C)(C)C)c2)c(=O)c1C#N	79.3%	88.5%	102%	101%	88.4%	79.3%	116%	97.5%
Cn1c2ccccc2c2c3c(c4c5cccnc5[nH]c4c21)C(=O)N(O)C3=O	16.4%	44.6%	64.3%	45.4%	12.9%	36.3%	54.4%	65.9%
CCc1nnc(NC(=O)c2ccoc2COc2ccccc2)s1	45.7%	51.2%	-26.1% (active)	24%	24%	30.6%	69%	31.6%
COC(c1ccccc1)(c1ccccc1)c1ccccc1	87.1%	95.7%	108%	99.1%	115%	104%	142%	82.2%
c1ccc(CN2C(c3ccccc3)=Nc3ccccc3C2c2c[nH]c3ccccc23)cc1 (stereo not given)	27.8%	96.3%	39.2%	27.1%	23.5%	14.3%	41.8%	56.8%
CC(=O)NC1=C(C#N)C(c2ccccc2Cl)c2c(ccc3ccccc23)O1 (stereo not given)	62.5%	50%	-11.2% (active)	43%	42.1%	47.5%	85.4%	51.2%
C=C(C)[C@@H]1CC[C@]2(C(=O)NNC(=O)c3cccnc3)CC[C@]3(C)[C@H](CC[C@@H]4[C@@]5(C)CCCNC(C)(C)[C@@H]5CC[C@]43C)[C@@H]12	57.6%	82.3%	83.6%	85.7%	59%	45.7%	73.4%	78.4%
Cn1cc(-c2csc(-c3cn(CCNC(=O)OC(C)(C)C)c4ccccc34)n2)c2cccnc21	-1.03% (active)	67.2%	74.5%	92.4%	39.4%	81.1%	95.8%	59.2%
C[C@H]1[C@@H]2[C@H]3CC[C@@H]4[C@@]5(C)Cc6c([nH]c7ccccc67)C(C)(C)[C@@H]5CC[C@@]4(C)[C@]3(C)CC[C@]23CO[C@]1(C)[C@@H](C(=O)/C=C/c1ccccn1)C3	65%	87.1%	83.8%	95.9%	69.2%	46.4%	103%	93.2%
Nc1c(C(=O)Nc2c(Cl)cccc2Cl)sc2nc3c(cc12)CCCC3	69%	90.1%	5.24% (active)	51%	43.7%	47.8%	92.5%	68.6%
O=C(O)c1cccc2c1-c1ccc(Cl)cc1C2	97.9%	113%	106%	111%	104%	107%	106%	108%
NCCn1cc(-c2nc(-c3c[nH]c4ncccc34)cs2)c2cc(F)ccc21	26.3%	95.7%	81.7%	50.2%	57.2%	61.4%	96.2%	65.6%
CC1(C)C(=O)CC[C@]2(C)[C@H]3C(=O)C=C4[C@@H]5C[C@@](C)(C(=O)NCCNCCN)CC[C@]5(C)CC[C@@]4(C)[C@]3(C)CC[C@@H]12	82%	91.7%	101%	102%	90.6%	83.2%	101%	98.7%
O=C(O[C@@H]1Cc2c(O)cc(O)cc2O[C@@H]1c1cc(O)c(O)c(O)c1)c1cc(O)c2c(c1)OCO2	91.3%	96.2%	105%	106%	100%	86.3%	104%	101%
CN(C)c1ccc(N=C2C=CC(=O)C=C2)cc1	60.6%	31.3%	74.5%	96.3%	72.3%	74.3%	94.3%	97.1%
O=C1/C(=C\C(Cl)=C/c2ccc([N+](=O)[O-])cc2)SC(=S)N1CCc1ccc(O)cc1	-36.4% (active)	-51.8% (active)	-1.96% (active)	-30.1% (active)	-73.4% (active)	-77.2% (active)	-92.3% (active)	-50.5% (active)
CCc1ccccc1NC(=O)c1sc2nc3c(cc2c1N)CCCC3	34.6%	48.4%	1.18% (active)	26.7%	19.8%	18.7%	78.9%	27.9%
C[Si](C)(C)Cc1ccccc1	113%	110%	113%	107%	105%	107%	114%	108%
